TDP1 block – qHTS Assay for Inhibitors of Tyrosyl-DNA Phosphodiesterase (TDP1); Tyrosyl-DNA phosphodiesterase 1 (Homo sapiens), Q9NUW8; recombinant TDP1, AlphaScreen DNA substrate cleavage; Potency, µM (highest dose often 130 µM), most hits filed as inhibitors; actives 0.28% (n = 350,000); AID 485290, 2010; also: nearly all actives have a fitted effect of over 40% in size
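Steps: enzyme plus compound, 15 min RT; add biotin/phosphotyrosine-FITC oligonucleotide (15 nM final), react 5 min; add donor/acceptor beads (10 ug/ml final), 10 min; read AlphaScreen. Tdp1 at 1 nM final.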
TDP1 cell noCPT – qHTS for Inhibitors of human tyrosyl-DNA phosphodiesterase 1 (TDP1): qHTS in cells in absence of CPT; AID 686978, 2013; DT40 Tdp1-/- hTDP1 cells, no CPT, ATP luminescence, 48 h; actives 15% (n = 420,000); Potency, µM (doses to about 46.2 µM), usual class: inhibitors; also: nearly all actives have a fitted effect of over 55% in size
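Chicken DT40 Tdp1-/- cells complemented with human TDP1, screened without camptothecin (DMSO vehicle only), 400 cells/well. Compounds pin-transferred, cells incubated at 37 °C for at least 48 hr. Growth read as ATP-dependent luminescence (CellTiter-Glo, 30 min at RT).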
TDP1 cell CPT – qHTS for Inhibitors of human tyrosyl-DNA phosphodiesterase 1 (TDP1): qHTS in cells in presence of CPT; chicken DT40 Tdp1-/-;hTDP1 cells + 20 nM CPT, ATP luminescence, 48 h; Potency, µM (titrated, usually from 46.2 µM), most hits filed as inhibitors; actives 12% (n = 420,000); AID 686979, 2013; also: nearly all actives have a fitted effect of over 55% in size
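Chicken DT40 Tdp1-/- cells stably complemented with human TDP1 were seeded at 400 cells/well in medium containing 20 nM camptothecin, exposed to pin-transferred compounds, and grown at 37 °C for at least 48 hr. Viability was read as ATP luminescence.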
ClpP mod – qHTS Assay for Activators of ClpP; ATP-dependent Clp protease proteolytic subunit (Bacillus subtilis (strain 168)), P80244; purified B. subtilis ClpP, FRET peptide cleavage, 20 min; Potency, µM (top dose mostly 57.5 µM); actives 1.9% (n = 340,000); AID 651965, 2013; active = well fitted falling curve with a large enough effect; inconclusive = small, poorly fitted or top-dose-only effect; inactive = no such curve, though single readings can be large or run the other way; also: the source files actives as falling curves though it sought activators and does not explain the sign; nearly all actives have a fitted effect of over 65% in size
Target sequence (P80244 whole entry, looked up): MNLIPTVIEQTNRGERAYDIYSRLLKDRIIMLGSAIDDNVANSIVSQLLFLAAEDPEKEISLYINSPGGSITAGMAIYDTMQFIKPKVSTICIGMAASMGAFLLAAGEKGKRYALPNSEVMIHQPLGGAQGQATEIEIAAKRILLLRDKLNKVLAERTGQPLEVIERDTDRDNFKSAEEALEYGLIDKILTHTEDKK
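ClpP 10 microg/mL final, pH 8 Tris/KCl buffer with BSA, glycerol, Tween-20; compound pinned in; FRET-FV substrate; RT 20 min; Ex320/Em430; ΔFRET vs ADEP 5.8 microM, DMSO, no enzyme.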
Of the large screens only hits and unclear results are named; the others gave an inactive call. This is a sample that favours compounds with a hit; in the whole collection about 17% have one here. Unless noted, calls follow the shape of the dose curve; as a rule, active = well fitted curve in the direction sought with a large enough effect; inconclusive = small, poorly fitted or top-dose-only effect, or another doubt; inactive = no such curve, though single readings can be large; an effect the other way counts as inactive or inconclusive.

Nc1cccc2c(=O)c3ccccc3[nH]c12	TDP1 block inconclusive, TDP1 cell noCPT 8.2µM, TDP1 cell CPT 13µM (no result: ClpP mod)
CC(C)(CNC(=O)c1ccccc1NS(C)(=O)=O)N1CCCCC1	none (no result: TDP1 block)
O=C1NC(=Nc2cccnc2)S/C1=C\c1cccc(F)c1	TDP1 cell noCPT 13µM, TDP1 cell CPT inconclusive
COC(=O)c1ccccc1S(=O)(=O)N1CCc2nc(COc3ccccc3)c3c(c2C1)CO[C@@H](C)C3	none (no result: TDP1 cell noCPT, TDP1 cell CPT, ClpP mod)
CCCCNC(=O)C1(C)CCCCN1C(=O)c1c(Cl)cccc1Cl (stereo unspecified)	TDP1 cell noCPT 13µM, TDP1 cell CPT inconclusive (no result: TDP1 block)
Cc1ccc(S(=O)(=O)c2[nH]c(-c3ccccc3)nc2SCC(=O)O)cc1	none
COc1cccc(CNC(=O)CCCN2C(=O)CSc3c2c(C)nn3-c2ccccc2)c1	TDP1 cell noCPT inconclusive, TDP1 cell CPT inconclusive
Cc1cc(C)cc(C(=O)C[n+]2cccc(Br)c2)c1	none (no result: TDP1 block)
CCCCC(=O)NCCNc1nc2c(c(=O)n(C)c(=O)n2C)n1Cc1ccccc1	TDP1 cell noCPT inconclusive, TDP1 cell CPT inconclusive
Cc1ccc2c(c1)C(=O)C(=O)N2Cc1ccc(OCCC(C)C)cc1	TDP1 cell noCPT 0.41µM, TDP1 cell CPT 0.41µM
Cc1onc(-c2ccccc2)c1C(=O)Nc1ccc2c(C)cc(=O)oc2c1	ClpP mod 16µM
Cc1cccc(NC(=O)Cn2c(=O)n(CCc3ccccc3)c(=O)c3sc4ccccc4c32)c1	TDP1 cell noCPT 23.1µM, TDP1 cell CPT 16.4µM
CC(C)N(C(=O)[C@H]1CC(CC(=O)NCC23CC4CC(CC(C4)C2)C3)C(=O)N2CCc3c([nH]c4ccccc34)[C@]12C)C(C)C (stereo partly specified)	TDP1 cell noCPT 23µM, TDP1 cell CPT 13µM
Cc1ccccc1CN1[C@@H]2c3ccccc3C[C@@H]2OCCS1(=O)=O	TDP1 cell noCPT 16µM, TDP1 cell CPT inconclusive (no result: TDP1 block)
CN(C(=O)COC(=O)c1nc(Cl)ccc1Cl)c1ccccc1	none
O=C1[C@H]2[C@H]3[C@H](O)[C@H](O)C/C(=N/OC[C@@H](O)COCc4ccco4)[C@@H]3CC[C@@H]2C(=O)N1Cc1ccccc1	none (no result: TDP1 cell noCPT, TDP1 cell CPT, ClpP mod)
CCOc1c(Br)cc(C2NS(=O)(=O)N=C3CCCCCN32)cc1OC (stereo unspecified)	TDP1 cell noCPT 16µM, TDP1 cell CPT inconclusive
COc1cc(OC)cc(C2=Cc3ccccc3C(CC(C)=O)N2c2ccc(C#CCCO)cc2)c1 (stereo unspecified)	TDP1 cell noCPT inconclusive, TDP1 cell CPT 21µM, ClpP mod inconclusive (no result: TDP1 block)
Cc1ccsc1/C=C/c1ccc2cccc(O)c2n1	TDP1 cell noCPT 23.1µM, TDP1 cell CPT inconclusive
CSCCC(NC(=O)OCc1ccccc1)C(=O)O (stereo unspecified)	none
Cc1ccc(C)c(Cn2c3ccccc3c3cnn(CC(=O)NCCCN4CCOCC4)c(=O)c32)c1	TDP1 cell noCPT inconclusive, TDP1 cell CPT inconclusive
Cc1nnc(N2CCN(c3ccccc3)CC2)c2c1nnn2Cc1ccc(F)cc1	TDP1 cell noCPT inconclusive, TDP1 cell CPT 16µM
NC(=O)CC(NC(=O)c1ccc(Br)cc1)c1ccc(NCc2ccc(F)cc2)c([N+](=O)[O-])c1 (stereo unspecified)	TDP1 cell noCPT inconclusive, TDP1 cell CPT inconclusive
O=C(Nc1ccc(F)cc1)Nc1cccnc1	TDP1 cell CPT inconclusive (no result: TDP1 block)
O=C(Cn1c(-c2cscn2)nc2ccccc21)Nc1ccccc1F	TDP1 cell noCPT inconclusive, TDP1 cell CPT 7.9µM
CCOc1cc(CNC(C)(C)CO)cc(Br)c1OCc1ccc(Cl)cc1Cl	TDP1 cell noCPT 21µM, TDP1 cell CPT 21µM
CCC(C)(C)c1ccc(Oc2ccc(N)cc2)cc1	TDP1 cell noCPT inconclusive (no result: ClpP mod)
CCCCCC(C(=O)O)C(C)CC(=O)NC1CCCCC1 (stereo unspecified)	ClpP mod 13µM
CC1CCN(S(=O)(=O)c2ccc3c(ccn3CCC(=O)NCc3ccccc3F)c2)CC1	TDP1 cell noCPT inconclusive, TDP1 cell CPT 16µM
CN(C)c1cc(NC(=O)CNC(C)(C)CC(C)(C)C)c2ccccc2n1	TDP1 cell noCPT 16.4µM, TDP1 cell CPT inconclusive (no result: ClpP mod)
COc1ccccc1C(=O)NCc1ccccn1	none
Cc1ccc(S(=O)(=O)N(C)c2ccc(OCC(=O)Nc3ccc(C(=O)N(C)C)cc3)cc2)cc1C	TDP1 cell noCPT 18.4µM, TDP1 cell CPT inconclusive
Cc1cc(=O)oc2cc(NC(=O)Cc3ccccc3)ccc12	none (no result: ClpP mod)
O=C(CN1CCCc2ccccc21)N/N=C/c1c(O)ccc2ccccc12	TDP1 cell noCPT 3.7µM, TDP1 cell CPT 4.1µM, ClpP mod inconclusive
Cc1cccc(N2CCN(C(=O)c3cnn(-c4ccccc4)c3C3CCN(C(=O)OC(C)(C)C)CC3)CC2)c1C	TDP1 cell noCPT 16.4µM, TDP1 cell CPT inconclusive
CCc1cc2c(=O)[nH]cnc2s1	none
CCOc1ccc(CCNC(=O)c2cc3c(s2)-c2c(C)cccc2OC3)cc1	none
O=C(CSc1nncn2c1cc1sccc12)Nc1ccccc1C(F)(F)F	none
Cc1ccc(OCc2ccc(C(=O)NN)o2)c([N+](=O)[O-])c1	none
Cc1nc2ccc(Br)cn2c1C(=O)N/N=C\c1ccc(C(C)C)cc1	TDP1 cell noCPT 7.3µM, TDP1 cell CPT 7.3µM (no result: TDP1 block)
CCc1ccc(/C=N/n2c(C3CCCCC3)n[nH]c2=S)cc1	TDP1 cell noCPT inconclusive, TDP1 cell CPT inconclusive (no result: TDP1 block)
Cc1sc2nc(COC(=O)CNC(=O)c3ccc(C(C)(C)C)cc3)[nH]c(=O)c2c1C	none
CCc1ccc(N2C(=O)C(Cl)=C(N3CCCCCC3)C2=O)cc1	TDP1 cell CPT inconclusive (no result: TDP1 block)
CC(=O)Nc1ccc(C=NN=C2c3ccccc3-c3ccccc32)cc1	TDP1 cell noCPT inconclusive, TDP1 cell CPT 26µM (no result: TDP1 block)
COC(=O)c1ccccc1NC(=O)C12CC3CC(C1)CC(n1cnc(Cl)n1)(C3)C2	TDP1 cell noCPT 16µM, TDP1 cell CPT 21µM
CN(C)C(CNC(=O)c1ccc(S(=O)(=O)Nc2ccccc2F)cc1)c1ccco1 (stereo unspecified)	TDP1 cell noCPT inconclusive
Cc1ccc(/C=C2/Sc3ccc(C(=O)NCCN4CCOCC4)cc3NC2=O)cc1	TDP1 cell noCPT inconclusive
